What all share (assay): NCI-60 one-dose screen, 48 h (100 = growth as untreated, 0 = no growth, -100 = all killed)
Common to all, as to conditions: 10 µM unless noted

Assay [1] has as its system DU-145 prostate.
The subject of assay [2] is K-562 leukemia.
The test system of assay [3] is MALME-3M melanoma.
The subject of assay [4] is MDA-MB-231 breast.
The subject of assay [5] is RXF 393 renal.
For assay [6], the system named is SF-268 CNS.
The test system of assay [7] is SF-295 CNS.
The subject of assay [8] is SF-539 CNS.
The test system of assay [9] is UACC-257 melanoma.
For assay [10], the system named is M14 melanoma.

Structures are written as SMILES. This is part of a sample that, as a whole, favours compounds with a hit. Of some 83,000 tested, about 20% had one in any assay.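 Percent growth is the endpoint: 0 to 100 indicates growth inhibition (40 means 60% inhibition), 0 means no net growth, and negative values indicate cell death.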 A number with no mark means an inactive call. Active and inactive are the calls of the source. How the source made its calls: active means growth percent below 10; inactive means the rest.

Turning to `CCCC1=NNC(=O)C1`, the growth was 125% in assay [1]; 100% in assay [2]; 101% in assay [3]; 122% in [4]; 113% in assay [5]; 108% in assay [6]. For the same compound, the growth was 97.5% in [7], 89.8% in [8], 90.9% in [9] and 104% in [10].
Take `CCN1CCN(c2ccc(Nc3ncc4ccc5ncn(C(C)C)c5c4n3)nc2)CC1`: the growth in [1] was -22.7% (active); in [2] it was 9.12% (active); in [3], -34% (active); in [4], 0.653% (active); in assay [5] it was -85.4% (active); in assay [6], -34.2% (active). Besides, the growth was -17.8% (active) in assay [7], -75.8% (active) in assay [8], 0.866% (active) in assay [9] and -23.8% (active) in [10].
Regarding `COc1cc(-c2ccc3cc(OC)c(OC)c(OC)c3c2)cc(OC)c1OC`, the growth is 95.9% in assay [1]; 24.9% in [2]; 68.1% in [3]; 65.4% in [4]; 71.4% in assay [5]; 77.4% in [6]. In addition, the growth in assay [7] is 43.8%; in assay [8], 79.3%; in assay [9] it was 75.3%; in [10], 51.4%.
Regarding `Cc1nn(CC(=O)O)c2c1C(=O)CC(C)(C)C2`, the growth in assay [1] is 118%; in assay [2], 123%; in assay [3] it was 118%; in assay [4], 114%; in assay [5], 117%; in assay [6] it was 103%. Also, the growth was 102% in [7], 102% in [8], 96.9% in [9] and 93.2% in assay [10].
As to `COc1ccc(-c2nc3sc(C)cn3c2/C=C/C(=O)c2cc(OC)c(OC)c(OC)c2)cc1`, the growth in assay [1] is 82.2%; in [2], 75.6%; in [3] it was 39.3%; in assay [4] it was 39.5%; in assay [5], 84.5%; in assay [6], 73.4%. Moreover, the growth in [7] is 51.3%; in assay [8] it was 77.6%; in assay [9], 50.8%; in assay [10], 43%.
Consider `O=C(CCCCCCC(=O)Nc1ccc2c(c1)/C(=C/c1ccc[nH]1)C(=O)N2)NO`, for which the growth in [1] is 4.55% (active); in assay [2], 11.6%; in assay [3], 36.5%; in [4], 1.47% (active); in assay [5], -30.8% (active); in [6] it was -13% (active). Moreover, the growth in assay [7] is 6.46% (active); in assay [8], 23%; in assay [9] it was 9.98% (active); in assay [10], 3.6% (active).
As for `C=C[C@H]1C[C@@H]2C[C@@H]3[C@H]4C/C=C\C(=O)NCCCC5NC(=O)C(=C(O)/C=C/[C@@H]4CC(=O)[C@H]3[C@@H]2[C@H]1C)C5=O` (stereo partly drawn), the growth in assay [1] was -95.7% (active); in assay [2], -58.1% (active); in [3] it was -72% (active); in assay [4], -75.6% (active); in assay [5], -85.6% (active); in [6], -88.6% (active). Further, the growth in assay [7] is 9.25% (active); in assay [8], -81.1% (active); in assay [9], -89.1% (active).
For `O=C(COc1ccc(/C=C2\CSc3ccccc3C2=O)cc1)c1ccc(Cl)cc1`, the growth was 113% in [1]; 99.2% in [2]; 98.7% in assay [3]; 97% in assay [4]; 90.4% in assay [5]; 104% in assay [6]. The growth in assay [7] was 125%; in [8] it was 106%; in assay [9], 121%; in [10], 101%.
For the compound `COc1ccc(Cn2c(Br)c3c(c2-c2cc(OC)c(OC)c(OC)c2)CCc2sc(N)nc2-3)cc1`, the growth was 12.4% in assay [1]; 4.43% (active) in assay [2]; 47.7% in assay [3]; 12.6% in assay [4]; -0.407% (active) in assay [5]; 44.3% in assay [6]. Moreover, the growth was 43.7% in assay [7], -13.5% (active) in assay [8], 57.5% in assay [9] and 12% in assay [10].
Turning to `COc1cc2oc(-c3ccc(O)cc3)cc(=O)c2c(O)c1I`, the growth in assay [1] was 104%; in [2], 92.6%; in assay [3] it was 115%; in [4], 99%; in assay [5] it was 138%; in assay [6], 105%. Besides, the growth in assay [7] was 97%; in assay [8], 100%; in [9] it was 96.6%; in assay [10], 110%.
Regarding `NC1=NC(c2ccccc2OS(=O)(=O)c2ccc(Br)cc2)n2c(nc3ccccc32)N1` (stereo not drawn), the growth is 109% in assay [1]; 74.4% in [2]; 104% in assay [3]; 80.1% in assay [4]; 109% in [5]; 95.1% in assay [6]. Besides, the growth is 99.1% in assay [7], 96% in assay [8] and 96.8% in assay [9].
As for `CCN(CC)c1ccc(/C=C(\C#N)c2cc3ccccc3[nH]2)cc1`, the growth in [1] is 74.1%; in assay [2], 14.2%; in assay [3] it was 71.7%; in assay [4], 48.6%; in assay [5], 94%; in assay [6] it was 71.8%. The growth in assay [7] was 46.9%; in [8] it was 58.3%; in assay [9], 81.5%; in assay [10], 29.6%.
With `COc1cc(C(=O)/C=C/c2c(-c3cccs3)nc3sccn23)cc(OC)c1OC`, the growth in assay [1] is 3.28% (active); in [2], 15.4%; in assay [3], 34.8%; in [4], 7.07% (active); in assay [5] it was -20.7% (active); in [6], 17.7%. The growth was -35.8% (active) in [7], -27.6% (active) in assay [8], 5.19% (active) in [9] and 7.73% (active) in assay [10].
With `Cc1nc2cc(Nc3nc(Cl)nc(Nc4ccc(F)cc4)n3)ccc2n1Cc1ccccc1`, the growth in [1] is 64%; in [2] it was 85.2%; in assay [3], 107%; in assay [4], 82.1%; in [5], 77.1%; in assay [6], 91.1%. The growth in assay [7] was 96.4%; in assay [8], 70.2%; in [9] it was 89.7%; in assay [10], 109%.
On to `COC(=O)[C@@]12CC[C@@H](C)[C@]3(C[C@@H](c4ccoc4)OC3=O)[C@H]1CC[C@@H]1O[C@@]12C`, for which the growth in assay [1] was 104%; in [2], 113%; in [3], 101%; in [4], 108%; in assay [5], 118%; in assay [6], 95%. The growth in assay [7] was 100%; in [8] it was 105%; in assay [9], 99.6%; in assay [10], 99.8%.
Turning to `CCOC(=O)c1c(Cl)c2c(n1Cc1cc(OC)cc(OC)c1)-c1oncc1CCC2`, the growth in [1] was 21.5%; in assay [2], 9.73% (active); in assay [3] it was 22.6%; in [4], 35.5%; in [5], 21.7%; in [6] it was 50.5%. Also, the growth in [7] is 6.63% (active); in assay [8] it was 7.36% (active); in assay [9], 72.4%; in [10] it was 12.7%.
Turning to `COc1ccc(-c2nc(Nc3ccc(F)cc3)nc(Nc3ccc4c(c3)nc(C)n4Cc3ccccc3)n2)cc1`, the growth in assay [1] was 54.7%; in [2], 16.1%; in [3], 52.8%; in assay [4], 31.2%; in [5], 35.7%; in assay [6], 46.9%. Also, the growth in assay [7] is 49%; in [8], 67.8%; in assay [9], 43.8%; in [10], 38.9%.
On to `O=C(C[Si](CC(=O)c1cccc(C(F)(F)F)c1)CC(=O)c1cccc(C(F)(F)F)c1)c1cccc(C(F)(F)F)c1`, for which the growth was 33.2% in [1]; 4.55% (active) in assay [2]; 77.2% in [3]; 86.3% in assay [4]; 102% in assay [5]; 40% in assay [6]. Moreover, the growth was 2.69% (active) in [7], 107% in assay [8], 81.8% in assay [9] and 89.4% in [10].
For `COc1ccc(/C=C/C(=O)N2CCC(O)CC2)cc1OC1CCCC1`, the growth in assay [1] is 110%; in [2], 102%; in [3] it was 109%; in assay [4] it was 103%; in [5], 118%; in [6] it was 101%. Besides, the growth was 101% in assay [7], 95.8% in assay [8], 101% in assay [9] and 107% in assay [10].
Turning to `CCOC(=O)c1c(Cl)c2c(n1Cc1ccc(OC)cc1)-c1oncc1CCC2`, the growth is 118% in [1]; 92.1% in [2]; 119% in [3]; 77.2% in assay [4]; 80.5% in assay [5]; 95.9% in [6]. Further, the growth in assay [7] was 99%; in assay [8], 93.3%; in assay [9] it was 96.1%; in [10], 108%.
In the case of `Cn1c(=O)c(S(=O)(=O)c2ccccc2)cc2ccc3c(cnn3-c3ccc(Cl)cc3)c21`, the growth in assay [1] is 82.9%; in [2], 91.6%; in [3], 85.1%; in assay [4] it was 75.7%; in [5], 55.8%; in assay [6], 80.6%. For the same compound, the growth is 90.2% in assay [7], 45% in assay [8], 83.4% in assay [9] and 83.7% in assay [10].
In the case of `Cc1nc2cc(Nc3nc(Nc4ccc(F)cc4)nc(-c4cccs4)n3)ccc2n1Cc1ccccc1`, the growth in assay [1] is 75.2%; in assay [2] it was 43.1%; in assay [3], 77.6%; in [4] it was 69.1%; in assay [5] it was 25.9%; in assay [6] it was 63.7%. Also, the growth in assay [7] is 51.9%; in [8] it was 59.9%; in [9] it was 57.5%; in assay [10], 53.1%.
Take `CCCCCn1c(=N)n(CC(O)COc2cccc(C)c2)c2ccccc21` (stereo not drawn): the growth in assay [1] is 10.4%; in [2] it was 6.52% (active); in [3] it was -6.7% (active); in [4], 22.8%; in [5], 15.5%; in [6], 25.6%. Moreover, the growth was -27.4% (active) in assay [7], -14.7% (active) in assay [8], -19.6% (active) in assay [9] and 15.9% in assay [10].
Take `CC1(C)N=C(N)N=C(N)N1c1cccc(OCCOc2cccc([N+](=O)[O-])c2)c1`: the growth was 45.1% in [1]; 17.9% in assay [2]; 48.2% in assay [3]; 65% in [4]; 73.2% in assay [5]; 22.9% in [6]. In addition, the growth was 68.1% in [7], 26.1% in assay [8], 48.3% in [9] and 64.1% in assay [10].
In the case of `COc1ncnc2c1ncn2C/C(Br)=C(\Br)CCl`, the growth in [1] is 36.8%; in [2], 7.96% (active); in [3] it was -6.59% (active); in assay [4], 41.8%; in assay [5] it was 70.1%; in assay [6], 11.6%. Further, the growth was 97.2% in assay [7], 11.8% in [8], -40.5% (active) in [9] and -24.6% (active) in [10].
Turning to `COC(=O)c1c2c(c(C)[n+]([O-])c1C)C(=O)C=C(NCc1ccc(F)cc1)C2=O`, the growth in assay [1] is -90.6% (active); in assay [2], 1.64% (active); in assay [3], -97.8% (active); in [4] it was -29.3% (active); in assay [5] it was -22.2% (active); in assay [6], -1.99% (active). For the same compound, the growth is -80% (active) in assay [7], -91.2% (active) in assay [8], -87.2% (active) in [9] and -69.3% (active) in assay [10].
As to `CCCCCCCCCCCCCCNc1nc(CO)ncc1-c1ccc(C(F)(F)F)cc1`, the growth in [1] is 103%; in assay [2], 99.6%; in assay [3], 91.8%; in [4] it was 118%; in [5] it was 99.8%; in assay [6], 91.8%. Also, the growth in assay [7] is 97%; in assay [8], 95.6%; in assay [9] it was 94.7%; in assay [10], 99.8%.

The record behind these values is PubChem BioAssay (NCI).
